{
  "source": "PubChem BioAssay (NCI)",
  "note": "About 83,000 compounds went through this panel and 20% of them were active in at least one assay; those are over-represented in the sample as a whole.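 Single-dose data. Exposure time 48 hours. Values below 10 considered active.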 The source made the active and inactive calls.",
  "data": [
    {"test_system": "SK-MEL-2 melanoma", "experiment": "NCI-60 one-dose screen, 48 h (100 = growth as untreated, 0 = no growth, -100 = all killed)", "details": "10 µM unless noted", "procedure": "Growth inhibition of the SK-MEL-2 human tumor cell line is measured as a screen for anti-cancer activity. Cells are grown in 96 well plates and exposed to the test compound for 48 hours. Compounds are tested at a single concentration, which is 10^-5 M for most compounds. The reported endpoint is percent growth (GI% or GIPRCNT), where numbers from 0 - 100% represent growth inhibition, and numbers from -100% - 0 represent cell death. For example, a value of 40 represents 60% growth inhibition. A value of 0 means no net growth occurred over the course of the experiment. A value of -40 indicates 40% of cells at the beginning of the experiment died by the end of the experiment. A value of -100 means all cells are dead at the end of the experiment.\nNCI-60 Human Tumor Cell Lines Screen was performed using the standard one-dose NCI protocol, which is described in more detail at https://dtp.cancer.gov/discovery_development/nci-60/default.htm.\nCompounds with GIPRCNT values below 10 were considered active. Activity score was based on GIPRCNT using the following formula: […]\nScore is 0 for GIPRCNT values of 100 or above, 50 for GIPRCNT values of 0, and 100 for GIPRCNT values of -100.", "values": [
      {"smiles": "Cn1cnc2c(N3CCN(C(=O)OCc4ccc5c(Cl)cc(Cl)c(O)c5n4)CC3)nc(Cl)nc21", "growth": "81% (inactive)"},
      {"smiles": "N=C(N)c1ccc(-c2cc(Cl)cc(Cl)c2)cn1", "growth": "101% (inactive)"},
      {"smiles": "CC(=O)OC[C@]12CC[C@H]3[C@@H](C[C@H]4O[C@]45CC=CC(=O)[C@]35C)[C@]1(O)CC[C@@]2(O)[C@@](C)(O)C1CC(C)=C(C)C(=O)O1", "note": "(stereo not given in full)", "growth": "-22.6% (active)"},
      {"smiles": "NC(=S)N/N=C(/CCN1CCCC1)CC(C1=C(O)C2=CCCCC2OC1=O)c1ccccc1", "note": "(stereo not given)", "growth": "93.2% (inactive)"},
      {"smiles": "Cc1ccc(S(=O)(=O)Nc2c(Br)cc(Br)cc2C(N)=O)cc1", "growth": "113% (inactive)"},
      {"smiles": "Fc1ccc(Nc2ncnc3ccc(-c4cnc5[nH]ccc5c4)cc23)cc1Cl", "growth": "29.9% (inactive)"},
      {"smiles": "COc1ccc(-n2c(=O)sc3c(Cl)nc(C)nc32)c(OC)c1", "growth": "99.4% (inactive)"},
      {"smiles": "CCCCC(CC)OC(=O)C(Br)CC", "note": "(stereo not given)", "growth": "100% (inactive)"},
      {"smiles": "C=C1CCC2C(C)(CO)C(O)CCC2(C)C1C/C=C1/C(=O)OCC1O/C=C/c1ccccc1", "note": "(stereo not given)", "growth": "72.7% (inactive)"},
      {"smiles": "Cc1ccc2[nH]c(=O)c3c(c2c1)Oc1ncn2nc(-c4ccco4)nc2c1C3c1ccc(Cl)cc1", "note": "(stereo not given)", "growth": "95.6% (inactive)"},
      {"smiles": "O=C(NCCNc1nccc(-n2ccc3cccnc32)n1)c1ccc(C(F)(F)F)cc1", "growth": "108% (inactive)"},
      {"smiles": "CC1(C)C(=O)/C(=C\\c2ccc(C(F)(F)F)cc2)C[C@]2(C)[C@H]3CC[C@@H]4[C@H]5[C@H](C(=O)/C=C/c6ccc(C(F)(F)F)cc6)CC[C@]5(CO)CC[C@@]4(C)[C@]3(C)CC[C@@H]12", "growth": "105% (inactive)"},
      {"smiles": "O=C(O)c1nc(-c2ccccc2)oc1N1CCOCC1", "growth": "97% (inactive)"},
      {"smiles": "Nc1nc(=O)c2ccccc2s1", "growth": "104% (inactive)"},
      {"smiles": "COc1cc(NC(=O)SC2=NCCS2)cc(OC)c1", "growth": "106% (inactive)"},
      {"smiles": "COc1ccc(N2CCN(Cc3cc(C(=O)/C=C/c4c[nH]c5ccccc45)ccc3O)CC2)cc1", "growth": "107% (inactive)"},
      {"smiles": "C=C1CCC2C3(C)COC(C)(C)OC3CCC2(C)C1C/C=C1/C(=O)OCC1Oc1ccccc1OC", "note": "(stereo not given)", "growth": "95.6% (inactive)"},
      {"smiles": "COc1ccc(/C=N\\NC(=O)CN2CCN(c3cc4c(cc3F)c(=O)c(C(=O)N/N=C/c3ccc(OC)c(OC)c3)cn4C3CC3)CC2)cc1OC", "growth": "-24.8% (active)"},
      {"smiles": "O=S(=O)(NCCNc1nccc(-c2c(-c3cccc(O)c3)nc3sccn23)n1)c1ccc(F)cc1", "growth": "41.7% (inactive)"},
      {"smiles": "COc1ccc(CN2CCc3c(Sc4ccccc4)nc(N)nc3C2=O)c(OC)c1", "growth": "58.6% (inactive)"},
      {"smiles": "C=C1CCC2C(C)(CO)C(O)CCC2(C)C1C/C=C1/C(=O)OCC1Oc1ccccc1C", "note": "(stereo not given)", "growth": "87.5% (inactive)"},
      {"smiles": "COc1ccc2c(c1)[nH]c(=O)c1c3cc(OC)ccc3cn21", "growth": "71.7% (inactive)"},
      {"smiles": "COc1ccc(-c2cc(-c3ccccc3)nc(SCCCC(=O)NO)n2)cc1OC", "growth": "-1.51% (active)"},
      {"smiles": "COc1cc(-c2nn(C(=O)NS(=O)(=O)c3ccccc3)cc2-c2ccncc2)ccc1Cl", "growth": "94.8% (inactive)"},
      {"smiles": "CCCCCCCC[C@@H](O)CC(=O)N[C@@H](CC(N)=O)C(=O)N[C@@H](CCC(N)=O)C(=O)N[C@@H](CC(=O)c1cc(C)cc(O)c1C(=O)c1c(O)cccc1O)CC(C)C", "growth": "51.9% (inactive)"},
      {"smiles": "C=C1CCC2C3(C)COC(c4ccccc4)OC3CCC2(C)C1/C=C/C1=CCOC1=O", "note": "(stereo not given)", "growth": "51.3% (inactive)"},
      {"smiles": "O=C1Nc2ccc(Cl)cc2C12Nc1cc(Cl)ccc1S2", "note": "(stereo not given)", "growth": "105% (inactive)"},
      {"smiles": "COC1=C(OC)C(=O)C(CCCCCCCCCC[P+](c2ccccc2)(c2ccccc2)c2ccccc2)=C(C)C1=O", "growth": "-42.7% (active)"},
      {"smiles": "CCN(CC)CCOc1ccc(/C(=C(/C)c2ccccc2)c2ccc(OC(C)=O)cc2)cc1", "growth": "121% (inactive)"},
      {"smiles": "Cn1c(=O)c2[nH]c(C3CC=CCC3)nc2n(C)c1=O", "note": "(stereo not given)", "growth": "97.6% (inactive)"},
      {"smiles": "O=C1/C(=C/c2ccccc2)CN(C(=O)CCN2CCC(=NO)CC2)C/C1=C\\c1ccccc1", "growth": "55.2% (inactive)"},
      {"smiles": "c1ccc(-c2nc(N3CCNCC3)c3nc(-c4ccccc4)oc3n2)cc1", "growth": "93.3% (inactive)"},
      {"smiles": "NC1N=C(SCC(=O)N2CCN(c3cc4c(cc3F)c(=O)c(C(=O)O)cn4C3CC3)CC2)NC(=O)/C1=C/c1ccc(Cl)cc1", "note": "(stereo not given)", "growth": "108% (inactive)"},
      {"smiles": "C=C[C@@H]1C[C@@H]2Cc3ccccc3N1O2", "growth": "87.8% (inactive)"},
      {"smiles": "N[C@H]1CN(C(=O)c2cc3cc(Br)c(F)c(F)c3[nH]2)C[C@@H]1O", "growth": "102% (inactive)"},
      {"smiles": "CN1C=CN(Cc2ccc(-c3ccccn3)nc2)[CH-]1.CN1C=CN(Cc2ccc(-c3ccccn3)nc2)[CH-]1.[Au+3]", "growth": "46.5% (inactive)"},
      {"smiles": "COc1ccc2c(c1)C(c1cc(OC)c3c(c1)OCO3)C1=C(COC1=O)N2", "note": "(stereo not given)", "growth": "33.2% (inactive)"},
      {"smiles": "COc1cc(C2CC(c3ccc4c(c3)OCO4)=NN2C(C)=O)cc(OC)c1OC", "note": "(stereo not given)", "growth": "28.5% (inactive)"},
      {"smiles": "Cc1ccc2ccccc2c1C[n+]1ccccc1", "growth": "111% (inactive)"},
      {"smiles": "CC(=O)Oc1csc(N(C(C)=O)c2cc(C(=O)O)cc(C(=O)O)c2)n1", "growth": "106% (inactive)"}
    ]}
  ]
}
